CFTR F508del cor = F508del CFTR correction, initial screen, CFBE line, single point | actives 0.36% (n = 350,000) | CFBE cells, YFP halide quenching; stimulated with forskolin plus potentiator P3; % fluorescence drop versus neutral controls | activity (quench increase), % at 7.58 µM | AID 720511, 2013;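 active = mean added fluorescence quench of at least 8% versus neutral control, with both replicates also reaching 8%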;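 also: cells transiently co-express mutant CFTR-F508del with the halide-sensitive YFP; corrector assay measuring rescue of mutant channel to the surface after 24 h compound exposure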
SKN-1 inh = suppressors of acrylamide-induced Pgst-4::GFP reporter in worms, primary screen, SKN-1 inhibitor project, whole organism, uHTS, GFP/RFP fluorescence ratio, strain VP596 | C. elegans VP596 Pgst-4::GFP/RFP ratio, 24 h | inhibition, % at 21.8 µM | actives 0.49% (n = 360,000) | AID 624304, 2012;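 active = interference check ratio from 0.5 to 1.5 plus GFP to RFP signal ratio inhibition reaching or exceeding a fixed threshold, cut at about 30% in these data, passing the limit was not always enough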
MPTP inh = mitochondrial permeability transition pore inhibitors, primary screen, biochemical, isolated mouse mitochondria, absorbance | Ca2+ swelling absorbance, 30 min | inhibition, % at 10 µM | actives 1.4% (n = 360,000) | AID 602449, 2012;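 active = inhibition of 50% or more, scaled per plate between neutral and stimulator controls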;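 also: 0% = DMSO wells given calcium and 100% = 1 mM EGTA wells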
NRP1-CendR mod = modulators of CendR peptide binding to NRP-1, primary screen, biochemical, fluorescence polarization, uHTS | Neuropilin-1 (Homo sapiens), O14786 | FAM-RPARPAR peptide binding to NRP-1 | inhibition, % at 25 µM | actives 0.85% (n = 360,000) | AID 602438, 2012;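 active = inhibition or corrected inhibition above about 18%, plus a signal ratio from 0.5 to 1.5, limit read from the data, passing the limit was not always enough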
ATG4B inhibitor = ATG4B protease inhibitors, primary screen, biochemical, fluorescence, uHTS. Cysteine protease ATG4B (Homo sapiens), Q9Y4P1. ATG4B cleavage of LC3-PLA2, NBD-HPC fluorescence, 1 h. inhibition, % at 8.33 µM. actives 0.51% (n = 340,000); in the data active = inhibition above about 40%
Target sequence (Q9Y4P1 whole entry, looked up): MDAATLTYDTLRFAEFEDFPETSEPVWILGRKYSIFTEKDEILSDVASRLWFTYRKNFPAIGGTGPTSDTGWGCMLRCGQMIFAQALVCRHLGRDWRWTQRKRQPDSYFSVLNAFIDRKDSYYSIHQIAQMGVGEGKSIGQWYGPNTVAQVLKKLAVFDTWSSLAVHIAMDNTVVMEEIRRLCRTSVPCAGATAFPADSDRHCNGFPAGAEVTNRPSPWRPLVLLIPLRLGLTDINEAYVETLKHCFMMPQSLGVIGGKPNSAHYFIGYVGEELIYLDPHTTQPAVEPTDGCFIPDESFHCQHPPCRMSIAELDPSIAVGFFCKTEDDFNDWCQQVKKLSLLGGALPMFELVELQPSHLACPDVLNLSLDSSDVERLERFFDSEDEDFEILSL
* hit, by the source's call; · = no result given. In the library only some 2.7% were active in any assay of this set; here they are far more common.

SMILES	CFTR F508del cor	SKN-1 inh	MPTP inh	NRP1-CendR mod	ATG4B inhibitor
CC(C)Oc1cccc(C(=O)Nc2ccc(CN3CCOCC3)cc2)c1	2	35*	1	3	1
CC(C)NS(=O)(=O)c1ccc2c(c1)oc(=O)n2C	-2	10	0	22*	3
C[C@@H](C(=O)N(C)C[C@@H]1OCc2ccccc2-c2ccccc2C(=O)N([C@@H](C)CO)C[C@@H]1C)c1ccccc1	-1	·	·	·	·
CCS(=O)(=O)N1CCC2(CC1)CN(Cc1ccc3c(c1)OCO3)[C@@H](CO)c1[nH]c3cc(OC)ccc3c12	-1	·	·	·	·
CN(CCCS(=O)(=O)[O-])c1ccc(/C=C/c2ccc3ccccc3[n+]2C)cc1	2	37*	3	15	-8
CC1(Cc2ccc(F)c(Cl)c2)C(=O)Nc2c(Cl)cccc21 (stereo not drawn)	0	13	0	25*	·
C[C@H]1CN([C@@H](C)CO)C(=O)Cc2cc(NC(=O)c3ccncc3)ccc2O[C@@H]1CN(C)CC1CC1	-2	·	·	·	·
O=C(COC(=O)C1CC1)Nc1ccc(OC(F)F)cc1	·	1	-2	46*	-8
CC(C)c1ccc(CNC(=O)CCc2ccccc2)cc1	-2	-6	-2	6	-5
COc1ccc2nc3cccc(OC)c3nc2c1	4	-1	2	31*	-9
O=C(O)c1cccc(NC(=S)NC(NC(=O)c2cccc([N+](=O)[O-])c2)C(Cl)(Cl)Cl)c1 (stereo not drawn)	2	3	4	-7	-9
CCN(CC)S(=O)(=O)c1ccc(Oc2ccccc2)c(N)c1	0	0	1	10	-6
CCc1cccc(CC)c1NC(=S)Nc1ccccc1	·	8	4	20*	-10
COC(=O)c1ccccc1-c1c2ccc(=N)cc-2oc2cc(N)ccc12	62*	50	3	145	·
C[C@@H]1CN([C@@H](C)CO)C(=O)Cc2cc(NC(=O)Nc3ccc(F)cc3)ccc2O[C@@H]1CN(C)Cc1ccccc1	0	·	·	·	·
CC1CCN(C(=O)CSc2nncn2C)CC1	·	-3	0	48*	0
O=C(NCCC1=CCCCC1)NC1CCCCC1	·	55*	2	-4	10
Cc1cc2c(cc1S(=O)(=O)Nc1ccc(F)cc1)n(C)c(=O)c(=O)n2C	11*	-24	-2	-17	-7
COc1ccc(S(=O)(=O)Nc2ccc3c(c2)C(=O)N([C@H](C)CO)C[C@H](C)[C@H](CN(C)C(=O)Nc2ccccc2)O3)cc1	0	·	·	·	·
O=C(Nc1ccccn1)c1ccco1	-2	7	0	-6	16
Cc1cccc(NC(=O)Nc2cccc(C#N)c2)n1	-2	6	0	-6	-6
COc1ccc(/C=C(\C#N)C(=O)NCC2CCCO2)cc1OC (stereo not drawn)	·	36*	-1	14	-2
Cc1ccc(S(=O)(=O)Nc2ccc3c(c2)CC(=O)N([C@@H](C)CO)C[C@@H](C)[C@@H](CN(C)Cc2ccc(Cl)c(Cl)c2)O3)cc1	11*	·	·	·	·
CCn1c(=NC(=O)CSCC(=O)Nc2nccs2)sc2ccccc21	·	11	-3	32*	1
COc1ccc(O)c(/C=N/NC(=O)c2ccc(N3CCCC3=O)cc2)c1	8.0*	17	0	5	-12
SMILES	CFTR F508del cor	SKN-1 inh	MPTP inh	NRP1-CendR mod	ATG4B inhibitor
COc1ccc(NC(=O)Nc2ccc(Br)cn2)cc1	·	-5	1	24*	4
Cc1ccc(S(=O)(=O)Nc2cccc3c2O[C@@H](CN(C)C(=O)Nc2c(C)noc2C)[C@@H](C)CN([C@@H](C)CO)C3=O)cc1	-4	·	·	·	·
C[C@@H]1CN([C@H](C)CO)C(=O)c2cc(NC(=O)Nc3ccc(F)cc3)ccc2O[C@@H](C)CCCCO[C@@H]1CN(C)S(=O)(=O)c1ccccc1	1	·	·	·	·
Clc1ccc2c(c1)-c1ccccc1C1=NCCN12	8.3*	1	0	-4	·
COc1ccc(OCCSc2ncccn2)cc1	·	-4	0	-3	0
C[C@H]1CN([C@@H](C)CO)C(=O)c2cc(NS(C)(=O)=O)ccc2O[C@H]1CN(C)S(=O)(=O)c1cccs1	4	·	·	·	·
Cn1cccc1/C=C1\SC(=S)N(NC(=O)c2ccccc2)C1=O	3	38*	1	-61	11
C[C@@H](NC(=O)c1nc[nH]c1C(=O)NC1CCN(C(=O)OC(C)(C)C)CC1)c1ccccc1	-1	-1	0	22*	3
COC(=O)c1ccc(N2CCOCC2)c(NC(=O)Nc2cccc(OC)c2)c1	-2	8	1	7	-20
O=C(Cc1ccccn1)N[C@@H]1CC[C@@H](CCn2cc(-c3ccc(F)cc3)nn2)O[C@H]1CO	0	·	·	·	·
COc1ccc(CCC(=O)N2CCCc3ccccc32)cc1	3	-5	-1	28*	13
COCCNC(=O)C(c1ccc(C)o1)N(Cc1ccc(OC)cc1)C(=O)Cn1nnc2ccccc21 (stereo not drawn)	·	35*	-1	2	-8
CC(C)(C)c1cc(NC(=O)Nc2ccc(Cl)cc2Cl)no1	-11	-2	30	0	-1
COC(=O)CCCC1=CC2=CC(=O)C(C)(OC(=O)CCc3ccccc3)C(=O)C2=CO1 (stereo not drawn)	·	33*	5	-47	24
CN1CCN(c2ccc(-c3cccc(NC(=O)COc4ccccc4)c3)nn2)CC1	0	-1	-2	-2	1
Cc1ccc(OCC(=O)Nc2ccc(N(C)C)cc2)cc1	·	2	-8	4	-1
Nc1ccc(O)cc1C(=O)OCC(=O)C12CC3CC(CC(C3)C1)C2	·	45*	1	-9	-6
O=C(CSc1nccc(-c2ccc(Br)cc2)n1)NCCc1ccccc1	1	13	1	28*	-3
COC(=O)c1cc(-c2ccc(Br)cc2)n[nH]1	·	36*	2	8	-14
COc1ccc(S(=O)(=O)Nc2ccc3c(c2)C(=O)N([C@H](C)CO)C[C@@H](C)[C@H](CN(C)C(=O)Nc2ccc4c(c2)OCO4)OCCCC[C@@H](C)O3)cc1	1	·	·	·	·
CO[C@@H]1CN(C)C(=O)c2cc(NS(C)(=O)=O)ccc2OC[C@H](C)N(C(=O)C2CCCCC2)C[C@@H]1C	-4	·	·	·	·
Cc1ccc(NS(=O)(=O)c2c(C(=O)N3CCCCCC3)c(C)n(C)c2C)c(C)c1	-1	-3	0	26*	-14
